The results in this text go back to PMC4336329 (PLoS ONE, 2015).

Among all 310,000 compounds or so, about 14,000 (4.5%) showed an effect of 50% or more. The effect is printed as a negative number. The sample as a whole holds a higher share of strong results than the screen did.
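Also: peak tail current of the secondary pulse compared with the same well before compound.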

In the assay the target is human ether-à-go-go-related gene (hERG) potassium channel (human, UniProt Q12809). The experiment in a line: primary screen, population patch clamp on CHO cells stably expressing hERG; higher = less effect of the substance.
human ether-à-go-go-related gene (hERG) potassium channel, sequence (Q12809 whole entry, looked up): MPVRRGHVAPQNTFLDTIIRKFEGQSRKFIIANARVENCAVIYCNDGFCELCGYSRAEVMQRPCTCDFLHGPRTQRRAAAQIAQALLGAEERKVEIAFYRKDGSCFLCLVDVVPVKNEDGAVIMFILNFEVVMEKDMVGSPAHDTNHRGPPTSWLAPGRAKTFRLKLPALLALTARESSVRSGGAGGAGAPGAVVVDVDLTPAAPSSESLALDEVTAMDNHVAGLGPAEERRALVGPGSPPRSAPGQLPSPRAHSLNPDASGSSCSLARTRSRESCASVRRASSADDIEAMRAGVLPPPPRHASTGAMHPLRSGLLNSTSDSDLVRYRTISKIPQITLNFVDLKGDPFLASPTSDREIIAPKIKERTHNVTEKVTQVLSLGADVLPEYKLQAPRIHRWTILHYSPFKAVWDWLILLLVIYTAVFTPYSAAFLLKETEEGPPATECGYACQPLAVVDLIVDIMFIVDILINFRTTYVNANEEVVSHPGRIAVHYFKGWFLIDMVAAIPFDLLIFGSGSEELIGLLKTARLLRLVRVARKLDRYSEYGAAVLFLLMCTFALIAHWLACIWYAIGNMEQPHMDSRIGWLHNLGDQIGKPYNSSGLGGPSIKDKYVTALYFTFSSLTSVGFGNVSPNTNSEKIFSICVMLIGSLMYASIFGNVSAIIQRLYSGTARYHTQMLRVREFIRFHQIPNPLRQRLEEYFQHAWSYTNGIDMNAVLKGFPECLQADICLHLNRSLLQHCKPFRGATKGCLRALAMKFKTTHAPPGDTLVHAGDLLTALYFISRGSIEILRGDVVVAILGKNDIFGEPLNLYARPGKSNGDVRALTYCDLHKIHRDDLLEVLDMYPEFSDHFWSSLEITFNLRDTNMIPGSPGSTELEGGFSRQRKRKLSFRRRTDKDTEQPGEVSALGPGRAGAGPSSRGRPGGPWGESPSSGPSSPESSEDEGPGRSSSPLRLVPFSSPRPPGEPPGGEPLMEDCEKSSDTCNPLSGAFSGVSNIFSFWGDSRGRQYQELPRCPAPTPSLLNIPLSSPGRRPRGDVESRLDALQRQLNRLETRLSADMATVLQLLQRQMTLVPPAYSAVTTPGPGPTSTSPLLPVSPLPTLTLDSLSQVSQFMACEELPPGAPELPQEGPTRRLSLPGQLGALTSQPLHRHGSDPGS
In the case of `O=Cc1ccc(N2N=C(c3ccccc3)CC2c2ccccc2)cc1` (stereo not drawn), the “hERG current change (%, negative = inhibition) at 10uM” value was 24.3%. `COc1cccc(CNCCNC(=O)c2nonc2N)c1.Cl`: the “hERG current change (%, negative = inhibition) at 10uM” value amounted to 9.27%. For the compound `O=C(CCCCn1c(=O)[nH]c2ccccc2c1=O)NC1CCN(Cc2ccccc2)CC1`, the “hERG current change (%, negative = inhibition) at 10uM” value turned out to be -18.9%. As to `COc1ccc(/C=C2\SC(=S)N(CCCC(=O)NC3CCCC3)C2=O)cc1OC`, the “hERG current change (%, negative = inhibition) at 10uM” value is recorded as -12.2%. The figure for `CC(=O)NC(CC(=O)Nc1nc(-c2ccccc2)c(C(C)=O)s1)c1ccccc1` (stereo not drawn) is -44.4%; for `Cc1ccc(S(=O)(=O)Nc2cccc(C(=O)NCC(C)(C)N3CCOCC3)c2)cc1F` it is -50.3%; for `S=C(c1ccc(Br)cc1)N1CCN(Cc2ccccc2)CC1` it is -36.3%. On to `COc1ncccc1C(=O)N1CCCC(C(=O)c2cc(F)ccc2F)C1` (stereo not drawn), for which the “hERG current change (%, negative = inhibition) at 10uM” value was -9.02%. The figure for `CCCCN(CC)CCCNC(=O)C1c2ccccc2C(=O)N(C)C1c1cn(C)c2ccccc12` (stereo not drawn) is -72.7%; for `CC(=O)c1ccccc1NC(=O)COC(=O)C1CCCN1S(=O)(=O)c1ccccc1F` (stereo not drawn) it is -0.476%.

Regarding `Cc1ccc(NC(=S)NNC(=S)NC2CCCCC2)cc1`, the “hERG current change (%, negative = inhibition) at 10uM” value is reported as 21%. The figure for `Cl.c1ccc(COc2cccc(CNCc3ccccn3)c2)cc1` is -45.2%.

`COc1ccc2ccccc2c1/C=N/N1C(=O)CSC1=S`: the “hERG current change (%, negative = inhibition) at 10uM” value is recorded as 16.7%. The figure for `COc1ccc(-n2c(C)cc(C(=O)CSc3nnc(-c4ccoc4C)n3C)c2C)cc1` is -31.1%.

`Cc1ccc(CNC(=O)C2CCC(=O)N(CCc3cccc(F)c3)C2)cc1` (stereo not drawn): the “hERG current change (%, negative = inhibition) at 10uM” value is listed as -38%.

Consider `CCOC(=O)C1(Cc2ccccc2)CCN(Cc2cnn(C(C)C)c2)CC1`, for which the “hERG current change (%, negative = inhibition) at 10uM” value worked out at -28.7%. The figure for `Cc1ccc(Cn2c(=N)c(S(=O)(=O)c3ccc(Br)cc3)cc3c(=O)n4ccccc4nc32)cc1` is -6.27%. In the case of `Cc1ccc(NC2=Nc3ccccc3CC2)cc1`, the “hERG current change (%, negative = inhibition) at 10uM” value was -18.2%. Take `O=C(CN1C(=O)NC2(CCCc3ccccc32)C1=O)N1CCc2ccccc2C1` (stereo not drawn): the “hERG current change (%, negative = inhibition) at 10uM” value is listed as -17.3%. The figure for `CCCn1c(=O)[nH]c(=O)c2c1nc(-c1ccc(OC(F)F)c(OC)c1)n2CCOC` is -50.5%; for `CN(C(=O)CSc1nnc(-c2ccco2)n1Cc1ccccc1)C1CCS(=O)(=O)C1` (stereo not drawn) it is -6.24%; for `CC(=O)c1cccc(NC(=O)N2CCC(C(=O)c3ccc(F)cc3)CC2)c1` it is -28.1%. Consider `CCCN1CNC(=S)N(CCc2ccccc2)C1`, for which the “hERG current change (%, negative = inhibition) at 10uM” value is on record as 8.83%.

For `COc1cc(C(=O)NC(=S)NCc2ccco2)cc(OC)c1OC`, the “hERG current change (%, negative = inhibition) at 10uM” value is listed as 1.74%. The figure for `CCCc1cc(NCCCn2ccnc2)n2nc(C)c(-c3ccccc3)c2n1` is -74.9%; for `CC(C)N1CCN(Cc2nc3c(s2)CCCC3)CC1CCO` (stereo not drawn) it is 18.9%.

With `COC(=O)C(NC(=O)CCC(=O)N[C@@H](C(=O)OC)c1ccccc1)c1ccccc1` (stereo partly drawn), the “hERG current change (%, negative = inhibition) at 10uM” value is reported as 9.88%. Take `CC(C)CCOC(=O)C[N+](C)(C)CCOC1CC2CCC1(C)C2(C)C.[Cl-]` (stereo not drawn): the “hERG current change (%, negative = inhibition) at 10uM” value is -16.3%. Take `CC(NC(=O)c1cc([N+](=O)[O-])cc([N+](=O)[O-])c1)C1CC2CCC1C2` (stereo not drawn): the “hERG current change (%, negative = inhibition) at 10uM” value was -7.55%. In the case of `COc1ccc(Cl)cc1NC(=O)C(C)N1CCN(C/C=C/c2ccccc2)CC1.O=C(O)C(=O)O` (stereo not drawn), the “hERG current change (%, negative = inhibition) at 10uM” value is reported as -63.4%.

With `CC(O)CNCCCOc1ccc(Cl)cc1C(C)(C)C.O=C(O)C(=O)O` (stereo not drawn), the “hERG current change (%, negative = inhibition) at 10uM” value is reported as -15.9%. For the compound `O=C(/C=C/c1ccccc1[N+](=O)[O-])N1CCN(C(=O)c2ccco2)CC1`, the “hERG current change (%, negative = inhibition) at 10uM” value came out at -45.6%. The figure for `Cn1cc(Cl)c(C(=O)NNC(=S)NC2CCCCC2)n1` is 15.4%; for `CC(C)Sc1nc2c(cnn2-c2ccc(Cl)cc2)c(=O)[nH]1` it is 26.2%. `COc1ccc(-c2cc(C(=O)N3CCN(c4ccccn4)CC3)c3ccccc3n2)cc1`: the “hERG current change (%, negative = inhibition) at 10uM” value came to -5.51%. For `COc1ccc2c(c1OC)C(=O)OC2Nc1nc(-c2ccc(-c3ccccc3)cc2)cs1` (stereo not drawn), the “hERG current change (%, negative = inhibition) at 10uM” value is recorded as 17%. For `CN(CCOc1ccc(Cl)cc1)C(=O)c1cc([N+](=O)[O-])ccc1N1CCOCC1`, the “hERG current change (%, negative = inhibition) at 10uM” value is reported as -66.7%. In the case of `CCOC(=O)C1(CC2CC2)CCN(Cc2ccc(C(=O)OC)cc2)CC1`, the “hERG current change (%, negative = inhibition) at 10uM” value is reported as -57%. As for `O=C(COc1ncnc2ccccc12)Nc1ccc(Cl)c(S(=O)(=O)N2CCOCC2)c1`, the “hERG current change (%, negative = inhibition) at 10uM” value is on record as -13.5%.

With `O=C1c2ccccc2NC(c2ccc3c(c2)OCCO3)N1c1ccc2c(c1)OCCO2` (stereo not drawn), the “hERG current change (%, negative = inhibition) at 10uM” value worked out at 10.9%. On to `COC(=O)c1ccc(OC)c(CSc2nnc(COc3ccc(OC)cc3)o2)c1`, for which the “hERG current change (%, negative = inhibition) at 10uM” value is recorded as -27.1%. Take `OCCSc1nc2ccccc2n1CCOc1ccccc1`: the “hERG current change (%, negative = inhibition) at 10uM” value is listed as 4.02%.
